Bioassay records deposited in PubChem BioAssay by National Center for Advancing Translational Sciences (NCATS).
D2 antag: antagonists of human D2 dopamine receptor; inhibition, % at 10 µM; HEK293 TREx D2 cells, calcium flux, dopamine EC80; P14416; hit rate 2% among 340,000; in the data active = inhibition above about 30%; inactive = below that, where a call was filed
Target sequence (P14416 whole entry, looked up): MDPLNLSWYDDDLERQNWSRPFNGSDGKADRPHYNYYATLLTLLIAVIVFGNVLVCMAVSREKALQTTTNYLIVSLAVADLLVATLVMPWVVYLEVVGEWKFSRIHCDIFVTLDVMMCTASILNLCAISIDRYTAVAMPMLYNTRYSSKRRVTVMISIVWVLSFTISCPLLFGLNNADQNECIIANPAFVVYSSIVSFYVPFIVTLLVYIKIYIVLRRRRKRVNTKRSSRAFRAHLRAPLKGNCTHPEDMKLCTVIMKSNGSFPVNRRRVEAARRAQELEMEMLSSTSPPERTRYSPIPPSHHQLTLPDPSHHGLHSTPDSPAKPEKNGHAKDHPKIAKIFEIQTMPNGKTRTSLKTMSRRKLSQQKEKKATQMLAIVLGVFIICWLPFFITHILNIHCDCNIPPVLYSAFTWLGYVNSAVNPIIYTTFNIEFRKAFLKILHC
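In this primary screen, negative modulation is detected by tracking calcium flux after an EC80 dopamine challenge in inducible HEK293 T-REx D2 cells preexposed to test compound for 180 s.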
D2 PAM-1: human D2 receptor positive allosteric modulation | P14416 | DiscoveRx D2 beta-arrestin cells, luminescence, 90 min; 100% = 57 uM dopamine signal | potentiation, % (concentration not given with the values) | hit rate 0.23% among 360,000; in the data active = potentiation above about 50%; inconclusive = mostly about 30% to 49%
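D2 cells co-treated with compound plus 50 nM dopamine (EC20) for 90 min at 37 deg C to detect potentiation. Beta-arrestin recruitment was read as enzyme-fragment luminescence after 1 h at ambient temperature. Full response was set by 57 uM dopamine.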
D2 ag-1: activates the human D2 dopamine receptor; AID 485358; hit rate 0.53% among 340,000; P14416; HEK293 T-REx D2 cells, calcium flux agonist mode; activation, % at 2 µM;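 active = activation over 3 SD above normal in the single-dose calcium agonist read, cut at about 30% in these data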
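Tetracycline-induced HEK293 Trex cells with D2 receptor force-coupled to calcium signaling, plated overnight at 30 C and loaded with no-wash calcium dye. Calcium flux read kinetically for 180 s after compound addition; responses flag agonists.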
Apoferritin bind: binds horse apoferritin like a general anesthetic; AID 485281; hit rate 0.074% among 350,000; Potency, µM (titrated, usually from 77.5 µM), hits mostly inhibitors; apoferritin/1-aminoanthracene competitive binding, fluorescence; P02791; also: nearly all actives have a fitted effect of over 20% in size
Target sequence (P02791 2-175 limits assumed): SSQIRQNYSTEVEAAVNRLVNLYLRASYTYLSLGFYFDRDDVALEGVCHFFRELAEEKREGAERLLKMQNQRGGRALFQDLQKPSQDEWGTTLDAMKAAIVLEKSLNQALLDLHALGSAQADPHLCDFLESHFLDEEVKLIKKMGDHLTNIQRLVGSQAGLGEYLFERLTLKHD
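Concentration-response curves derived by four-parameter Hill fitting of normalized fluorescence, where compounds displaced 1-AMA from 10 uM horse apoferritin following a brief 10 min room-temperature incubation; propofol titration acted as positive control.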
D2 ag-2: human D2 receptor agonism in beta-arrestin assay; P14416; DiscoveRx PathHunter D2 beta-arrestin, luminescence, 90 min; 100% = 57 uM dopamine signal; activation, % (test concentration not listed); hit rate 0.084% among 360,000; AID 624465; in the data active = activation above about 40%; inconclusive = between about 15% and that limit
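Agonist mode: compounds alone added to overnight-plated D2 PathHunter cells for 90 min at 37 C, with 57 uM final dopamine (EC100) defining full response. Beta-arrestin recruitment detected by chemiluminescent reagent, read after 1 h at ambient temperature.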
D2 PAM-2: positive allosteric modulators of human D2 dopamine receptor; P14416; HEK293 T-REx D2, calcium flux, EC20 dopamine potentiation; potentiation, % at 10 µM; hit rate 0.34% among 340,000; AID 485347;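 active = potentiation over 3 SD above the plate norm, cut at about 30% in these data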
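Potentiation of an EC20 dopamine calcium response is measured in a force-coupled, tetracycline-inducible Hek293 Trex D2 line. Compound-only kinetic reads over 180 s flag agonists before dopamine addition.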
D3 arrestin ag: confirmation of human D3 dopamine receptor agonists, beta-arrestin | shares compounds with D2 ag-1 | DiscoveRx D3 beta-arrestin cells, luminescence, 90 min | Potency, µM (doses to about 76.9 µM), hits mostly activators | hit rate 4% among 2,300; also: nearly all actives have a fitted effect of over 70% in size
D2 ag-3: activates human D2 dopamine receptor in D3 counterscreen; Potency, µM (series often up to 76.9 µM), most hits filed as activators; hit rate 5.9% among 2,300; DiscoveRx PathHunter D2 beta-arrestin, luminescence, 90 min; response scale: percent relative to full dopamine signal; shares compounds with D2 ag-1; also: nearly all actives have a fitted effect of over 70% in size
Numbers stand for hits; ! = a repeat was not active; [ ] = another dose, or the depositor's remark. This is a sample that favours compounds with a hit; in the whole collection about 2.5% have one here. Unless noted, calls follow the shape of the dose curve; as a rule, active = well fitted curve in the direction sought with a large enough effect; inconclusive = small, poorly fitted or top-dose-only effect, or another doubt; inactive = no such curve, though single readings can be large; an effect the other way counts as inactive or inconclusive.

How did Cc1nc2sc(C(c3ccccc3)N3CCN(C(=O)c4ccco4)CC3)c(O)n2n1 (stereo unspecified) do in these assays?
D2 antag: inactive; D2 PAM-1: inactive; D2 ag-1: 62; Apoferritin bind: inactive; D2 ag-2: inactive; D2 PAM-2: inactive; D3 arrestin ag: inactive; D2 ag-3: inactive

Results for O=C(Nc1ccc(NC(=O)c2cc3ccccc3o2)cc1)c1ccccc1 ?
D2 ag-1: inactive; Apoferritin bind: inactive; D2 PAM-2: inactive

Results for Cc1[nH]n(-c2ccccc2)c(=O)c1C1(C(F)(F)F)C(=O)N(c2ccc(F)cc2)C2=C1C(=O)CC(C)(C)C2 (stereo unspecified) ?
D2 antag: inactive; D2 PAM-1: inactive; D2 ag-1: inactive; Apoferritin bind: inactive; D2 ag-2: inactive; D2 PAM-2: inactive; D3 arrestin ag: inactive; D2 ag-3: inactive

How did O=C(c1ccco1)N1CCN(Cc2c(F)cccc2Cl)CC1 do in these assays?
D2 PAM-1: inactive; Apoferritin bind: inactive; D2 ag-2: inactive

Results for CC(=O)Cn1c(=O)c2c(nc3n2CCCN3Cc2ccccc2)n(C)c1=O ?
D2 antag: inactive; D2 PAM-1: inactive; D2 ag-1: inactive; Apoferritin bind: inactive; D2 ag-2: inactive; D2 PAM-2: inactive

What do the screens show for `Nc1nnc(SCC(=O)NNC(=O)c2ccc(F)cc2)s1`?
D2 antag: inactive; D2 PAM-1: inactive; D2 ag-1: inactive; D2 ag-2: inactive; D2 PAM-2: inactive

How did O=S(=O)(Nc1ccc(-c2cn3ccccc3n2)cc1)c1ccccc1 do in these assays?
D2 antag: 40; D2 PAM-1: inactive; D2 ag-1: inactive; Apoferritin bind: inactive; D2 ag-2: inactive; D2 PAM-2: inactive; D3 arrestin ag: inactive; D2 ag-3: inactive

What do the screens show for `O=[N+]([O-])c1ccc(Sc2ccncn2)c([N+](=O)[O-])c1`?
D2 PAM-1: inactive; D2 ag-2: inconclusive

What do the screens show for `O=C(Nc1ccc(F)cc1)c1cc(S(=O)(=O)N2CCCCC2)ccc1F`?
D2 antag: inactive; D2 PAM-1: inactive; D2 ag-1: inactive; Apoferritin bind: inactive; D2 ag-2: inactive; D2 PAM-2: inactive

What do the screens show for `O=c1ccn(CCc2c[nH]c3ccccc23)c2c1CCCC2`?
D2 antag: inactive; D2 PAM-1: inactive; D2 ag-1: 43; Apoferritin bind: inactive; D2 ag-2: inactive; D2 PAM-2: inactive; D3 arrestin ag: inactive; D2 ag-3: inactive

Results for COc1ccc(Nc2nc(N)nc(CN3CCN(c4ccccn4)CC3)n2)cc1 ?
D2 antag: 72.7; D2 PAM-1: inactive; D2 ag-1: 76.2; Apoferritin bind: inactive; D2 ag-2: inconclusive; D2 PAM-2: inactive; D3 arrestin ag: inactive; D2 ag-3: inconclusive

How did COc1cccc(CN2CCN(C(=O)CC(C)C)CC2)c1 do in these assays?
D2 antag: inactive; D2 PAM-1: inactive; D2 ag-1: 55; Apoferritin bind: inactive; D2 ag-2: inactive; D2 PAM-2: inactive; D3 arrestin ag: inactive; D2 ag-3: inactive

What do the screens show for `OC(C#CCN1CCCC1)(c1ccccc1)c1cccnc1` (stereo unspecified)?
D2 antag: inactive; D2 PAM-1: inactive; D2 ag-1: inactive; Apoferritin bind: inactive; D2 ag-2: inactive; D2 PAM-2: inactive

Results for COc1cccc(C2=CC(=O)C[C@H](c3ccc(F)cc3)C2)c1 ?
D2 antag: inactive; D2 PAM-1: inactive; D2 ag-1: inactive; D2 ag-2: inactive; D2 PAM-2: inactive; D3 arrestin ag: inactive; D2 ag-3: inactive

How did O=C(COC(=O)c1cncc(Br)c1)Nc1nc(-c2ccc(F)cc2)cs1 do in these assays?
D2 antag: inactive; D2 PAM-1: inactive; D2 ag-1: inactive; Apoferritin bind: inactive; D2 ag-2: inactive; D2 PAM-2: inactive

What do the screens show for `CCc1cc2cc3c(cc2nc1SCC(=O)OC(C)C)OCO3`?
D2 antag: inactive; D2 PAM-1: inactive; D2 ag-1: inactive; Apoferritin bind: inactive; D2 ag-2: inactive; D2 PAM-2: inactive

How did CCOC(=O)N1CCN(CCCc2ccccc2)CC1 do in these assays?
D2 antag: 34; D2 PAM-1: inactive; D2 ag-1: inactive; Apoferritin bind: inactive; D2 ag-2: inactive; D2 PAM-2: inactive; D3 arrestin ag: inactive; D2 ag-3: inactive

Results for COc1cc(-c2nnc(NC(=O)CCS(=O)(=O)c3ccccc3)o2)cc(OC)c1OC ?
D2 antag: 41; D2 PAM-1: inactive; D2 ag-1: inactive; D2 ag-2: inactive; D2 PAM-2: inactive; D3 arrestin ag: inactive; D2 ag-3: inactive

Results for O=C1OC2(c3ccc(O)cc3Oc3cc(O)ccc32)c2ccccc21 ?
Apoferritin bind: inactive

Results for COc1ccc(-c2nc(CN3CCN(C(=O)c4ccco4)CC3)c(C)o2)c(F)c1 ?
D2 antag: inactive; D2 PAM-1: inactive; D2 ag-1: 61; Apoferritin bind: inactive; D2 ag-2: inconclusive; D2 PAM-2: inactive; D3 arrestin ag: inconclusive; D2 ag-3: inconclusive

Results for CCS(=O)(=O)c1ccc2oc(SCC(=O)NCCc3ccc(F)cc3)nc2c1 ?
D2 antag: inactive; D2 PAM-1: inactive; D2 ag-1: inactive; Apoferritin bind: inactive; D2 ag-2: inactive; D2 PAM-2: inactive

How did CCCC(=O)N1CCN(Cc2ccc3c(c2)OCO3)CC1 do in these assays?
D2 antag: inactive; D2 PAM-1: inactive; D2 ag-1: 61; Apoferritin bind: inactive; D2 ag-2: inactive; D2 PAM-2: inactive; D3 arrestin ag: inactive; D2 ag-3: inactive

How did Cn1c(CC(=O)NNC(=O)c2ccccc2[N+](=O)[O-])nc2ccccc21 do in these assays?
D2 antag: inactive; D2 PAM-1: inactive; D2 ag-1: inactive; D2 ag-2: inactive; D2 PAM-2: inactive; D3 arrestin ag: inactive; D2 ag-3: inactive

What do the screens show for `CCN(CC)c1ccc(/C=C(/C#N)C(=O)NC(C)C)o1`?
D2 antag: inactive; D2 PAM-1: inactive; D2 ag-1: inactive; Apoferritin bind: inactive; D2 ag-2: inactive; D2 PAM-2: inactive

What do the screens show for `Cc1nn(-c2ccccc2)c(C)c1/C=C/C(=O)OC(C)C(=O)Nc1ncc(Cl)cc1Cl` (stereo unspecified)?
D2 antag: inactive; D2 PAM-1: inactive; D2 ag-1: 30; Apoferritin bind: inactive; D2 ag-2: inactive; D2 PAM-2: inactive; D3 arrestin ag: inactive; D2 ag-3: inactive
